The panel holds about 83,000 compounds, 20% with a hit somewhere; the sample as a whole holds those more often.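 Each cell line was grown in a 96-well plate and treated with one concentration of compound for 48 hours. Values below 10 were considered active.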 A number with no mark means an inactive call. The source made the active and inactive calls.
test system: T-47D breast; assay: NCI-60 one-dose screen, 48 h (100 = growth as untreated, 0 = no growth, -100 = all killed); conditions: 10 µM
Description: Growth inhibition of the T-47D human tumor cell line is measured as a screen for anti-cancer activity. Cells are grown in 96 well plates and exposed to the test compound for 48 hours. Compounds are tested at a single concentration, which is 10^-5 M for most compounds. The reported endpoint is percent growth (GI% or GIPRCNT), where numbers from 0 - 100% represent growth inhibition, and numbers from -100% - 0 represent cell death. For example, a value of 40 represents 60% growth inhibition. A value of 0 means no net growth occurred over the course of the experiment. A value of -40 indicates 40% of cells at the beginning of the experiment died by the end of the experiment. A value of -100 means all cells are dead at the end of the experiment.
NCI-60 Human Tumor Cell Lines Screen was performed using the standard one-dose NCI protocol, which is described in more detail at https://dtp.cancer.gov/discovery_development/nci-60/default.htm.
Compounds with GIPRCNT values below 10 were considered active. Activity score was based on GIPRCNT using the following formula: […]
Score is 0 for GIPRCNT values of 100 or above, 50 for GIPRCNT values of 0, and 100 for GIPRCNT values of -100.

Row | SMILES | growth
1 | CC12CCC3(CCC(=O)NCCCNc4ccnc5cc(Cl)ccc45)[C@@](C)(OO[C@]3(C)O1)O2 | 36.9%
2 | O=C(/C=C/c1ccccc1)c1nc2ccccc2n1Cc1ccc(Br)cc1 | -31.3% (active)
3 | C=CC[Se]C(=O)c1cncc(C(=O)[Se]CC=C)c1 | -42.2% (active)
4 | COC(=O)c1ccc(-n2cc(CCCN(CCNc3ccnc4cc(Cl)ccc34)C(=O)CCC(=O)O[C@@H]3O[C@@H]4OC5(C)CC[C@H]6[C@H](C)CC[C@@H]([C@H]3C)[C@@]46OO5)nn2)cc1 | 37.6%
5 | O=C(/C=C/c1ccc(F)cc1)c1nc2ccccc2n1Cc1ccc(Br)cc1 | -52.5% (active)
6 | COc1ccc(/C=C/C(=O)c2nc3ccccc3n2Cc2ccc(Br)cc2)cc1 | 31.1%
7 | C[C@H]1[C@@H](CC(=O)N[C@@H](Cc2coc3ccccc23)B(O)O)O[C@@H]2OC3(C)CC[C@H]4[C@H](C)CC[C@@H]1[C@@]24OO3 | -27.7% (active)
8 | Cc1ccc2[nH]c(=S)n(-c3ccc(F)cc3)c(=O)c2c1 | 93.5%
9 | O=C(NC([Se])=NC1CCCCC1)c1ccc2c(c1)OCO2 | -0.387% (active)
10 | CC12OOC(C)(OO1)C2CCC(=O)NCCCNc1ccnc2cc(Cl)ccc12 (stereo not given) | 40%
11 | C[C@H]1[C@@H](Oc2ccc(-c3cn(-c4ccnc5cc(Cl)ccc45)nn3)cc2)O[C@@H]2OC3(C)CC[C@H]4[C@H](C)CC[C@@H]1[C@@]24OO3 | 25.6%
12 | COCCOCCOCCOc1ccc(-n2cc(CCCN(CCNc3ccnc4cc(Cl)ccc34)C(=O)CCC(=O)O[C@@H]3O[C@@H]4OC5(C)CC[C@H]6[C@H](C)CC[C@@H]([C@H]3C)[C@@]46OO5)nn2)cc1 | 20.6%
13 | O=C(/C=C/c1cccc(Br)c1)c1nc2ccccc2n1Cc1ccc(Br)cc1 | -0.946% (active)
14 | CC[C@]12C=CCN3CC[C@@]4(c5ccc(OC)cc5N(C)[C@H]4[C@@](O)(C(=O)OC)[C@@H]1OC(=O)CCC[P+](C1CCCCC1)(C1CCCCC1)C1CCCCC1)[C@@H]32 | -1.81% (active)
15 | COC(=O)C[C@](O)(CCC(C)C)C(=O)O[C@H]1C(OC)=C[C@@]23CCCN2CCc2cc4c(cc2[C@@H]13)OCO4 | -7.42% (active)
16 | O=C(/C=C/c1ccc(F)cc1)c1nc2ccccc2n1Cc1ccc(F)cc1 | 16.6%
17 | O=C(/C=C/c1ccco1)c1nc2ccccc2n1Cc1ccc(Br)cc1 | 4.25% (active)
18 | CCOP(=O)(OCC)C(NC(C)=O)C(=O)SCCN (stereo not given) | 99.6%
19 | O=C(/C=C/c1ccccc1Cl)c1nc2ccccc2n1Cc1ccc(F)cc1 | -66.9% (active)
20 | C[C@H]1[C@H](OC(=O)CCC(=O)N(CCCc2cn(-c3ccc(C#N)cc3)nn2)CCNc2ccnc3cc(Cl)ccc23)O[C@@H]2OC3(C)CC[C@H]4[C@H](C)CC[C@@H]1[C@@]24OO3 | 32.1%

Row | SMILES | growth
21 | COC(=O)CCn1c(-c2ccc(-n3cc(-c4ccc(O[C@H]5O[C@@H]6OC7(C)CC[C@H]8[C@H](C)CC[C@@H]([C@H]5C)[C@@]68OO7)cc4)nn3)cc2)nc2ccccc21 | 14.9%
22 | O=C(NC([Se])=NC1CCCCC1)c1ccccc1 | 46%
23 | CC1=C(CCC=NNC(N)=O)C2=C(C)C3(CC3)[C@@](C)(O)C(=O)C2=C1 | -38.1% (active)
24 | O=C(/C=C/c1ccc(Cl)cc1)c1nc2ccccc2n1Cc1ccc(F)cc1 | 7.93% (active)
25 | O=C(/C=C/c1ccccc1)c1nc2ccccc2n1Cc1ccc(F)cc1 | -15.9% (active)
26 | C=CC[Se]C(=O)c1ccc(C(=O)[Se]CC=C)s1 | -40.4% (active)
27 | CC[C@]12C=CCN3CC[C@@]4(c5ccc(OC)cc5N(C)[C@H]4[C@@](O)(C(=O)OC)[C@@H]1OC(=O)CCC[P+](c1ccc(F)cc1)(c1ccc(F)cc1)c1ccc(F)cc1)[C@@H]32 | 10.4%
28 | COC(=O)C[C@](O)(CCC(C)C)C(=O)O[C@@H]1C(OC)=C[C@]23CCCN2CCc2cc4c(cc2[C@H]13)OCO4 | -24% (active)
29 | CCOP(=O)(CC(F)(F)C(F)(F)F)OCC | 17.3%
30 | CN(C)CCc1cn(C2CCC2)c2cccc(O)c12 | 69.9%
31 | N#C[Se]CC(=O)Nc1cccc(C(F)(F)F)c1 | 51%
32 | CC(C)N=C([Se])NC(=O)c1ccccc1 | -34.6% (active)
33 | COc1cc(OC)c(S(=O)(=O)N(CCCl)CCCl)cc1C(=O)/C=C/c1cc(OC)c(OC)c(OC)c1 | 21%
34 | COc1ccc2cc([C@H](C)C(=O)[Se]CCC#N)ccc2c1 | 12%
35 | COc1cc(OC)c(/C=C/C(=O)c2nc3ccccc3n2Cc2ccc(F)cc2)c(OC)c1 | 61.8%
36 | C[C@H]1[C@H](OC(=O)CCC(=O)N(CCCc2cn(-c3ccc(CN4CCOCC4)cc3)nn2)CCNc2ccnc3cc(Cl)ccc23)O[C@@H]2OC3(C)CC[C@H]4[C@H](C)CC[C@@H]1[C@@]24OO3 | 25.4%
37 | CC(C)C[C@H](NC(=O)CNC(=O)C[C@H]1O[C@@H]2OC3(C)CC[C@H]4[C@H](C)CC[C@@H]([C@H]1C)[C@@]24OO3)B(O)O | -32.8% (active)
38 | COc1cc2cc(C(=O)N3C[C@@H](CCl)c4c3cc(OC(=O)N3CCN(C)[C@@H]5CSSC[C@@H]53)c3ccccc43)[nH]c2c(OC)c1OC | -5.73% (active)
39 | CC[C@@]12CC(C(=O)OC)=C3Nc4cc5c(cc4[C@@]34CCN(C[C@H]3O[C@H]31)[C@@H]24)[C@@H]1[C@H](O5)[C@@H](O)[C@@]2(CC)CC(C(=O)OC)=C3Nc4cc(OC)ccc4[C@@]34CCN1[C@@H]24 | 25.7%
40 | CC[C@]12C=CCN3CC[C@@]4(c5ccc(OC)cc5N(C)[C@H]4[C@@](O)(C(=O)OC)[C@@H]1OC(=O)CCCC[P+](c1ccc(C)cc1)(c1ccc(C)cc1)c1ccc(C)cc1)[C@@H]32 | -64.5% (active)
